# Source: ChEMBL document CHEMBL4513216, “Probing the Open Global Health Chemical Diversity Library for Multistage-Active Starting Points for Next-Generation Antimalarials” (ACS Infect Dis, 2020)
# About 8,600 (12%) of roughly 69,000 compounds showed an effect of 50% or more. The list comes from a sample in which strong results are over-represented; it also holds similar structures and randomly drawn compounds.
# Test system: Plasmodium berghei
# Experiment: Screen against P. berghei liver stage (PbLuc), transformed with Luciferase, at 10uM
# Assay type: functional, HepG2
# Conditions: tested at 10 uM
row,SMILES,INHIBITION [%]
1,CNC(=O)c1cc2c(s1)CCN(C(=O)CCC1CCCN(C)C1)C2 (centres undefined),42.6
2,Cn1ccnc1CN1C[C@@H]2[C@@H](C1)OCC(=O)N2CC1CCCC1,39.8
3,CCCC(=O)NC1CCCN(c2nc3ccccc3cc2CO)C1 (centres undefined),7.19
4,COCCN1CCC(Nc2c(F)cc(C#N)cc2F)CC1,-3.58
5,Cc1cccc(NC(=O)N2CCN(Cc3noc(C4CC4)n3)CC2)c1,46.2
6,CN1CCOC(CNCc2ccc(OCc3ccccn3)cc2)C1 (centres undefined),-38.7
7,O=C(c1cccnc1)N1CC(S(=O)(=O)c2ccc(Cl)cc2)C1,29.7
8,Cc1nccn1CCCNc1ncccc1C#N,18.4
9,Cc1noc([C@@H]2C[C@H]3OCC[C@H]3N(Cc3sccc3C)C2)n1,54.4
10,O=C1CC(c2ccc(O)cc2)c2c(n3ccsc3nc2=O)N1 (centres undefined),2.66
11,Cc1oc(-c2ccco2)nc1CN1CCc2cnc(C(C)C)nc2C1,21.9
12,CCS(=O)(=O)N1Cc2c(Cn3ccnc3)nn(C(C)C)c2C1,65.1
13,CCOCC1CN(C(=O)[C@H]2CCCO2)Cc2nnn(CC3CC3)c21 (some centres undefined),57.1
14,CC(C)(C)n1cc(C2=CCN(CCc3ccccc3)CC2)cn1,50.2
15,COCC(=O)N1Cc2nccn2CC(COc2cccnc2)C1 (centres undefined),29.3
16,Cc1cnn(CC2CCCCN2C(=O)c2n[nH]c3ccccc23)c1 (centres undefined),-43.5
17,CC(=O)CN1CC2(CCNCC2)COc2ccccc2S1(=O)=O,26.3
18,Cc1nnc(N2CCOC(C)C2)c(C#N)c1C (centres undefined),7.4
19,CCCNC(=O)CCNC1CSCCc2ccccc21 (centres undefined),76.9
20,COc1ccccc1CC1CCCN(C(=O)c2n[nH]c3c2CCC3)C1 (centres undefined),19
21,CSCC[C@H](N)C(=O)NCc1cc2n(n1)CCCN(C(=O)C1CCC1)C2,28.5
22,O=C([C@H]1CN(Cc2ccccc2F)C[C@H]2OCC[C@@H]12)N1CCCO1,61.9
23,CCn1ncc2c1CCCC2NCc1ccc2c(c1)OCCO2 (centres undefined),1.51
24,CCCN1CCCC2(CCN(S(=O)(=O)c3cc(C)nn3CC)C2)C1=O (centres undefined),21.2
25,CCOCC1CN(C(=O)COc2ccccc2C)Cc2ncn(C)c21 (centres undefined),24.6
26,Cc1cc(N2CCC(n3cc(CN4CCNCC4)nn3)CC2)ccn1,49.9

row,SMILES,INHIBITION [%]
1,Cc1noc(CCNC(=O)NCc2ccc(OC3CCCC3)cc2)n1,-33.4
2,COc1c(C(=O)N2CCNC(=O)C2)cnc2c1c(C)nn2C,-25.1
3,COc1cc2cc(C)c(SCCN3CCCCC3)nc2cc1OC,51.7
4,COc1ccc(CN(C)[C@@H]2CN(C(=O)c3ccnn3C)C[C@H]2O)cc1,-55
5,CCc1nc(CN2CCCC2C(=O)NC)cs1 (centres undefined),49
6,CCN1CC2(CC1=O)CN(Cc1ccsc1)CCN(C(=O)C(C)C)C2 (centres undefined),20.9
7,c1cnn(-c2ccc(CN3CCCC(Cn4cncn4)C3)cc2)c1 (centres undefined),13.3
8,c1cncc(OC2CCN(CCn3cc4ccccc4n3)CC2)c1,50.8
9,CCCc1n[nH]c(C2CN(CCS(=O)(=O)CC)CCO2)n1 (centres undefined),44.1
10,Cc1cc(CNCc2c(C)n(CC(C)C)c3ccccc23)[nH]n1,27.4
11,O=C(Cc1cccc(Cl)c1)N[C@@H]1CCNC[C@H]1O,0.547
12,CC(=O)c1ccc(CNC(=O)c2cc(C#N)cn2C)nc1C,12
13,Cc1ccc(NC2CCN(C(=O)c3ccc(C(N)=O)s3)CC2)nn1,42
14,CSc1ccccc1C(=O)NCCC(O)c1ccco1 (centres undefined),45.7
15,COC(=O)c1ccc(NC(=O)CCc2ccncc2)c(C)c1,50.1
16,CCS(=O)(=O)NC1CCCN(c2ccc(F)cc2C)C1=O (centres undefined),5.29
17,CCc1nc(CCn2ccc3nc(OC)c(C#N)cc3c2=O)no1,32.3
18,Cc1nc(Nc2ncc(C)s2)cc(C2CCCN2)n1 (centres undefined),67.15
19,CN1CCN(c2ncc3c(=O)n(Cc4ccco4)ccc3n2)CC1,41.3
20,Cc1ccoc1C1=NNC(=CN2CCCC(Cn3cncn3)C2)O1 (centres undefined),27.1
21,C[C@@H]1CN(CC(=O)NCc2ccccn2)C[C@]1(C)O,19.8
22,CNC(=O)C1(c2cnccn2)CCCN1C(=O)c1ncccc1C (centres undefined),19.6
23,Cc1cc(C[C@@H]2COC[C@H]2NCc2ccc(C(C)C)cc2)on1,28
24,COC(=O)C(NC(=O)c1cc(F)cc(F)c1)c1cccnc1 (centres undefined),55.4
25,Cn1ccc(NC(=O)Cc2cccc(F)c2)n1,-74.2
26,CC(=O)NCc1cncc(C2CCCN2C2CCOCC2)n1 (centres undefined),-4.15

row,SMILES,INHIBITION [%]
1,CC(C)NC(=O)c1cc2c(s1)CCN2c1ncccn1,-21.3
2,NC(=O)C1CCN(C(=O)c2cc(S(=O)(=O)N3CCCC3)cs2)CC1,56.3
3,Cc1cccc2c1NC(c1cnc(C3CCC3)s1)NC2=O (centres undefined),39.3
4,CCOc1ccc(C(=O)N2CCCC2Cn2cc(C)cn2)cn1 (centres undefined),28.55
5,O=C1CCCCN1CCCNCc1cnc(C2CCC2)s1,3.87
6,Cc1cccc(C(=O)N2CCCC(c3noc(C)n3)C2)n1 (centres undefined),4.71
7,CC(C)OC[C@H]1CCC[C@]12CN(S(=O)(=O)c1cn(C)cn1)CCO2,1.7
8,Cc1ccccc1-c1cc(CC2(C(=O)O)CCOCC2)on1,-21.4
9,COCC1CCN(C(=O)c2cn(Cc3ccccc3F)nn2)CC1,14.2
10,CCC(Nc1nc(C(C)C)nc2c1cnn2C)c1ccncc1 (centres undefined),48
11,O=C(c1ccco1)N1CCC2(CC1)CCN(c1ncccn1)CC2,-7.28
12,Cc1ccc(CN2CCN(Cc3ccc(N(C)C)nc3)CC2=O)cc1C,44
13,CCN(C(=O)CCc1ccc2c(c1)OCO2)C1CC(=O)NC1=O (centres undefined),7.97
14,Cc1ncsc1-c1nnc(C2CCN(Cc3ccccc3)CC2)o1,27.8
15,CSCC(C)N(C)S(=O)(=O)c1ccc(Cl)cc1C#N (centres undefined),50.8
16,Cn1c(=O)oc2cc(Nc3nccnc3C#N)ccc21,36.5
17,CCCOCC1CCN(C(=O)c2cnc(-c3csc(C)n3)nc2O)C1 (centres undefined),-33.9
18,CN1C(=O)CN(C(=O)c2ccc(=O)n(C)c2)c2ccccc21,60.5
19,Cc1cc(C)n(CC2CCCCN2C(=O)c2ccc3c(c2)OCO3)n1 (centres undefined),5.97
20,COCCN1CC2(CCCN(Cc3cc(=O)c(OC)co3)C2)CCC1=O (centres undefined),23.9
21,COc1ccc(Cn2cc(C(=O)N(C)Cc3cnccn3)nn2)cc1,21.5
22,Cc1nc(C2CCCN2CCCS(=O)(=O)c2ccccc2)no1 (centres undefined),3.603
23,Cc1ccc(C)c(S(=O)(=O)NC(=O)c2cccc3c2OCCO3)c1,68.8
24,N#CCSCCCN1CCN(C(=O)c2cccc(Cl)c2)CC1,10.7
25,CC(C)c1nn(C)cc1CNCc1cccc(N(C)C)c1,12.4
26,Cc1nc[nH]c1-c1nccn1-c1cccc(CN2CCCC2)c1,53

row,SMILES,INHIBITION [%]
1,Cc1ccc(C2CN(CCCS(=O)(=O)C(C)C)CCO2)c(C)c1 (centres undefined),-20.3
2,CCc1noc(CNCC2CCCN2c2cccnn2)n1 (centres undefined),19.5
3,CC(=O)NCCC(=O)NCc1cccnc1-n1cnc2ccccc21,60.1
4,CN(Cc1nc(C(F)(F)F)cs1)C(=O)CCc1cccnc1,-7.53
5,COC1COC2(CCN(Cc3ccc4ccccc4n3)CC2)C1 (centres undefined),57.4
6,CS(=O)(=O)c1ccc(-c2cnc(C3CCCN3)cn2)cc1 (centres undefined),45.95
7,COC(=O)C(C)(C)NC(=O)C1CC(=O)N(CC2CC2)C1 (centres undefined),25.1
8,OC(CN1CCN(CCOCC(F)(F)F)CC1)c1ccccc1 (centres undefined),56.9
9,O=C1CCOC[C@]2(CN(Cc3ccccc3)C[C@H]2c2cccc(F)c2)N1,-38.8
10,Cc1ncsc1-c1nnc(C2CCN(Cc3ccc(F)cc3)CC2)o1,35.3
11,c1ccc(N2CCN(Cc3cnc(C4CCCCO4)nc3)CC2)cc1 (centres undefined),21.1
12,Cc1occc1C(=O)N1Cc2nccn2CC(CN(C)C)C1 (centres undefined),44.8
13,CSc1ccsc1C(=O)N1CCN(CC(C)(C)O)CC1,25.3
14,CC(=O)N1CCN(CC=C(C)C)CC1,19.1
15,COCCN1CCC(C(=O)N(C)Cc2c[nH]c3ccc(C)cc23)C1 (centres undefined),39.9
16,COc1cccc(NC(=O)Cn2c(=O)nc(N)c3cc(C)sc32)c1,-12.5
17,CC1=N[C@@]2(CC[C@@H]3CN(C(=O)NCc4cccc(F)c4)C[C@@H]32)C(=O)N1,75.4
18,O=C1OCCN1CCN1CCCN(Cc2ccccc2F)CC1,15.1
19,CCS(=O)(=O)NC(CCSC)C(=O)Nc1cc(F)ccc1C (centres undefined),67.1
20,CCc1ccc(NC(=O)C(C)Nc2cccc3c2OCCO3)cc1 (centres undefined),21.3
21,CCOC(=O)N1CCC(Oc2ccc(C(F)(F)F)cn2)CC1,-16.4
22,CNC(=O)[C@H]1C[C@@H]2CN(C(=O)c3ccccn3)C[C@@H]2N1S(C)(=O)=O,37.2
23,O=C(NCc1ccccn1)[C@@H]1COC[C@H]2CN(C3CCOCC3)C[C@H]21,29.6
24,O=C(NCC1CC1)[C@@H]1CCO[C@@H]2CCN(c3ncccn3)C[C@@H]21,44.2
25,CC(NCCN1CCC(N(C)C)CC1)c1ccc(Cl)s1 (centres undefined),27.7
26,O=C(C1CCOC1)N1C[C@H]2CN(Cc3cccc(F)c3)C(=O)[C@H]2C1 (some centres undefined),34.9
